Experimental data from PubChem BioAssay (NCATS).
Where “and” joins values, the source holds several entries; their conditions need not be identical. Equal entries are not always repeated. Results filed as inconclusive are left out. Where a call stands in place of a potency, no number is given. A number with no mark means an inactive call. Calls of active or inactive are those of the source. Unless noted, the call rests on the fitted dose curve; in most records, active means well fitted curve in the direction sought with a large enough effect; inconclusive means small, poorly fitted or top-dose-only effect, or another doubt; inactive means no such curve, though single readings can be large; an effect the other way counts as inactive or inconclusive. Where a SMILES comes first, the peptide text is derived from it. [ ]: non-standard residue; d: D form. pGlu = O=C1CC[C@@H](C(=O)O)N1; Thz = O=C(O)[C@@H]1CSCN1

What was measured:
[1] = Primary qHTS for small molecule stabilizers of the endoplasmic reticulum resident proteome: Secreted ER Calcium Modulated Protein (SERCaMP) assay (AID 1508630)
Method in brief: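 The SH-SY5Y reporter protocol was run at 3 concentrations up to 38.3 uM (primary) or 11 concentrations (follow-up): 16 h compound, 100 nM thapsigargin for 4 h, then extracellular luciferase luminescence.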

[2] = target: Cytochrome P450 2C9 (Homo sapiens) (UniProt P11712); experiment: Cytochrome P450 family 2 subfamily C member 9 (CYP2C9) small molecule antagonists: luciferase biochemical (cell-free) qHTS assay (AID 1645842; active means well fitted curve in the direction sought with a large enough effect in the repeat runs; an effect the other way counts as inactive or inconclusive; further: nearly all actives have a fitted effect of over 55% in size; further: potency means the concentration at half of the fitted maximal effect)
Method in brief: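 P450-Glo CYP2C9 system: proluciferin substrate with enzyme in mix containing 0.4% BSA, 10 min at room temperature, then NADPH regeneration solution added and incubated 1 h at 37C. Detection reagent stopped reaction; luminescence read after 20 min as RLU.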

[3] = Primary qHTS for inhibitors of nuclear receptor binding SET domain protein 2 (NSD2) in an isogenic RCH-ACV NSD2 p.E1099K mutant (9B) (AID 1645876); further: nearly all actives have a fitted effect of over 70% in size; further: potency means the concentration at half of the fitted maximal effect
Papain (Carica papaya) = Papain (Carica papaya) (UniProt P00784); experiment: Primary qHTS assay for inhibitors of the protease papain (AID 1645873);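 further: papain turnover of Z-FR-AMC read as the AMC fluorescence gain over 10 min; series mostly up to about 50 µM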
[4] = target: Rap guanine nucleotide exchange factor 3 (Homo sapiens) (UniProt O95398); experiment: Confirmatory qHTS for antagonist of cAMP-regulated guanine nucleotide exchange factor 3 (EPAC1) (AID 1645880); further: nearly all actives have a fitted effect of over 55% in size
Method in brief: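 Released BODIPY-GDP fluoresces less than Rap1-bound BODIPY-GDP; the signal is followed at 480/540 nm at 5-min intervals over 30 min, after 5 min at room temperature. Reactions contain 100 nM EPAC1, 250 nM RAP1B-BODIPY-GDP and 50 uM GDP; results are normalized to ATA and DMSO.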

[5] = target: Rap guanine nucleotide exchange factor 3 (Homo sapiens) (UniProt O95398); experiment: Confirmatory qHTS for agonist of cAMP-regulated guanine nucleotide exchange factor 3 (EPAC1) (AID 1645881); further: nearly all actives have a fitted effect of over 75% in size; further: potency means the concentration at half of the fitted maximal effect
[6] = target: Calcium and integrin-binding protein 1 (Homo sapiens) (UniProt Q99828); experiment: Primary qHTS for Identification of Calcium Integrin Binding Protein 1 (CIB1) Competitor (AID 1508620);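 further: GST tagged CIB1 binding a fluorescein labelled alphaIIb integrin peptide tracer; top concentration of the series differs between compounds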
Method in brief: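 CIB1-GST (1 uM final) and compound incubated 15 min at room temperature before adding FITC-alphaIIb peptide tracer (100 nM final). Competition for binding read by fluorescence polarization (ex 480, em 540) after another 15 min at room temperature.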

[7] = Primary qHTS for inhibitors of nuclear receptor binding SET domain protein 2 (NSD2) in an RCH-ACV wild type WT cells (2C) (AID 1645877); further: nearly all actives have a fitted effect of over 70% in size; further: potency means the concentration at half of the fitted maximal effect
[8] = A High-Content qHTS Against Drug Library for the Identification of Small Molecules that Inhibit DYT1 Early Onset Primary Dystonia-Associated Cell Pathology (AID 1645839; calls by dose curve; further: potency means the concentration at half of the fitted maximal effect)
Method in brief: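 High-content imaging quantified EGFP-TorsinA mislocalization in HEK293-derived cells inducibly expressing DYT1 mutant torsinA, after 48 h exposure to compound given together with tetracycline induction. Cell count served as a toxicity channel alongside %pathology.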

[9] = target: Cytochrome P450 2D6 (Homo sapiens) (UniProt P10635); experiment: Cytochrome P450 family 2 subfamily D member 6 (CYP2D6) small molecule antagonists: luciferase biochemical (cell-free) qHTS assay (AID 1645840; active means well fitted curve in the direction sought with a large enough effect in the repeat runs; an effect the other way counts as inactive or inconclusive; further: nearly all actives have a fitted effect of over 55% in size; further: potency means the concentration at half of the fitted maximal effect)
Method in brief: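 P450-Glo CYP2D6 system: proluciferin substrate converted by enzyme to luciferin, read by luminescence proportional to activity. Enzyme-substrate mix with compound 10 min at room temperature, then NADPH regeneration 1 h before detection reagent.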

[10] = target: Cytochrome P450 3A4 (Homo sapiens) (UniProt P08684); experiment: Cytochrome P450 family 3 subfamily A member 4 (CYP3A4) small molecule antagonists: luciferase qHTS assay (AID 1645841; active means well fitted curve in the direction sought with a large enough effect in the repeat runs; an effect the other way counts as inactive or inconclusive; further: nearly all actives have a fitted effect of over 45% in size)
Method in brief: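 Luminescent CYP3A4 activity readout: compounds plus enzyme-substrate mix 10 min at room temperature, reaction started with NADPH regenerating system for 1 h, stopped with detection reagent, read after 20 min. Ketoconazole served as control.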

[11] = Counterscreen qHTS for small molecule stabilizers of the endoplasmic reticulum resident proteome: GLuc-NoTag assay (AID 1508627); further: series mostly up to about 76 µM
Method in brief: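 Counterscreen line: SH-SY5Y-GLuc-NoTag cells, treated with compound 19 hr before a 4 hr, 100 nM thapsigargin calcium depletion. Secreted Gaussia luciferase in the medium was measured by luminescence after coelenterazine was added (0.07x final), with cells unlysed.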

[12] = Confirmatory qHTS for small molecule stabilizers of the endoplasmic reticulum resident proteome: Secreted ER Calcium Modulated Protein (SERCaMP) assay (AID 1508628); further: nearly all actives have a fitted effect of over 40% in size; further: potency means the concentration at half of the fitted maximal effect
Method in brief: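 Reporter secretion upon ER calcium depletion (100 nM thapsigargin, 4 h, 37C) is measured as medium luminescence with coelenterazine, after 16 h compound pretreatment of SH-SY5Y-GLuc-SERCaMP cells; primary at three concentrations up to 38.3 uM, follow-up at 11 (up to 76.6 uM).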

[13] = Cell Viability qHTS for small molecule stabilizers of the endoplasmic reticulum resident proteome (AID 1508629); conditions: cell viability counter-screen, 100 nM thapsigargin for final 4 h;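 further: human SH-SY5Y neuroblastoma cells carrying the GLuc-SERCaMP reporter; compound exposure about 46 h in total before the viability read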
[14] = target: Rap guanine nucleotide exchange factor 4 (Homo sapiens) (UniProt Q8WZA2); experiment: Confirmatory qHTS for agonist of cAMP-regulated guanine nucleotide exchange factor 4 (EPAC2) (AID 1645884);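 further: nucleotide exchange releases bodipy-GDP from Rap1 and this lowers its fluorescence; nearly all actives have a fitted effect of over 65% in size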; further: potency means the concentration at half of the fitted maximal effect
[15] = target: N-terminal Xaa-Pro-Lys N-methyltransferase 1 (Homo sapiens) (UniProt Q9BV86); experiment: Confirmatory qHTS for Inhibitors of N-terminal methyltransferase 1 (NTMT1): MTaseGlo Assay (AID 1645874); conditions: NTMT1 enzyme, MTase-Glo SAH luminescence; further: potency means the concentration at half of the fitted maximal effect; nearly all actives have a fitted effect of over 65% in size
Method in brief: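 Inhibition was derived from luminescence after SAH-to-ATP conversion, scaled between no-enzyme and DMSO wells, then fitted by 4-parameter Hill. Conditions: 125 nM NTMT1, 100 uM SAM, 1 uM SPKRIA, 30 min RT.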

Sequence of Cytochrome P450 2C9 (Homo sapiens) (P11712 whole entry, looked up): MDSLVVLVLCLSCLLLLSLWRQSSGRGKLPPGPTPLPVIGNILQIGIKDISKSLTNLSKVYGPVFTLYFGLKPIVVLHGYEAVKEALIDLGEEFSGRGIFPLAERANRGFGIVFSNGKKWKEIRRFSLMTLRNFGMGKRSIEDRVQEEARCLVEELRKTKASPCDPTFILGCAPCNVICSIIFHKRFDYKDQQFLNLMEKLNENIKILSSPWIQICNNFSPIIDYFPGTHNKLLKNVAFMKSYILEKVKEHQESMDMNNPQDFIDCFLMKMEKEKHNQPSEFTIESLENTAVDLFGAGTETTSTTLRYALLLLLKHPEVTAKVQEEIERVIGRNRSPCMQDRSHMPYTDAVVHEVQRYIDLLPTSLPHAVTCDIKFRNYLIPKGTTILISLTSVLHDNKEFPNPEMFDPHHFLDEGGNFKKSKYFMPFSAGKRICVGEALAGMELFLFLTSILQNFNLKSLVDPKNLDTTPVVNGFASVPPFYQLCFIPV
Sequence of Cytochrome P450 2D6 (Homo sapiens) (P10635 whole entry, looked up): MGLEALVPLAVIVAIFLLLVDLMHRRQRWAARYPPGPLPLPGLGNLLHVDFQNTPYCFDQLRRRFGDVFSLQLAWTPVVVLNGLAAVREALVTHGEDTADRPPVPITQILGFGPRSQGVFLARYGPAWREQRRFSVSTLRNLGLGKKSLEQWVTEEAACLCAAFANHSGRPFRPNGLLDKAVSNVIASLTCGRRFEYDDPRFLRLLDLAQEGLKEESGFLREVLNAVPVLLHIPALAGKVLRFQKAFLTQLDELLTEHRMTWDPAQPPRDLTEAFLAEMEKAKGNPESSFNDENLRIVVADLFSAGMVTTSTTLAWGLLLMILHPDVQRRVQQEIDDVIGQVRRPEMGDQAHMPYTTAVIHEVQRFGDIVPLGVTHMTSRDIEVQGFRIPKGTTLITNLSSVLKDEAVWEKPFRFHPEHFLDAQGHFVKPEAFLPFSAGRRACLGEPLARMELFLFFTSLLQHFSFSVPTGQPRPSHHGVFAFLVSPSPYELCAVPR
Sequence of Rap guanine nucleotide exchange factor 3 (Homo sapiens) (O95398 whole entry, looked up): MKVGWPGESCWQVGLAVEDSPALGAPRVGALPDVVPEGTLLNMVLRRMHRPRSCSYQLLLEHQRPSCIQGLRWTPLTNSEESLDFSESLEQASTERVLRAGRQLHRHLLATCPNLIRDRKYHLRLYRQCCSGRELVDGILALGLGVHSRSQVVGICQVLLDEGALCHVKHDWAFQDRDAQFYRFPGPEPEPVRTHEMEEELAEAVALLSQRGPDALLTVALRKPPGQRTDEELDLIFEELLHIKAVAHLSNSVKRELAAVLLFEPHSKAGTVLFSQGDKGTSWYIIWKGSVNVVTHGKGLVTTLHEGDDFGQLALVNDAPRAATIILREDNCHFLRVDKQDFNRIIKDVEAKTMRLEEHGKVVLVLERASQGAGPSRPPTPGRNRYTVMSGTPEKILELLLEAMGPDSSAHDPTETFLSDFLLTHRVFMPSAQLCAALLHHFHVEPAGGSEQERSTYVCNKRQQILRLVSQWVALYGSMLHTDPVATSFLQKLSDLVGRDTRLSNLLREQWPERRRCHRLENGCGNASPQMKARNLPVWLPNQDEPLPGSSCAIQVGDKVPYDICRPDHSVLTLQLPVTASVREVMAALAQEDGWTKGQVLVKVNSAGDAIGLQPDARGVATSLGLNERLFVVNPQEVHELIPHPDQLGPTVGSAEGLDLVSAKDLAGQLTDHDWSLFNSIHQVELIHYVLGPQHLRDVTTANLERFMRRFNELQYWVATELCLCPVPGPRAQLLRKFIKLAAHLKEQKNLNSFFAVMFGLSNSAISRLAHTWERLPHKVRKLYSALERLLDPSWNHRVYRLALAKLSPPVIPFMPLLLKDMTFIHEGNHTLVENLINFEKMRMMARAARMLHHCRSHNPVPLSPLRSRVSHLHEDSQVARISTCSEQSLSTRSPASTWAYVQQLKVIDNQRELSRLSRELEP
Sequence of Rap guanine nucleotide exchange factor 4 (Homo sapiens) (Q8WZA2 whole entry, looked up): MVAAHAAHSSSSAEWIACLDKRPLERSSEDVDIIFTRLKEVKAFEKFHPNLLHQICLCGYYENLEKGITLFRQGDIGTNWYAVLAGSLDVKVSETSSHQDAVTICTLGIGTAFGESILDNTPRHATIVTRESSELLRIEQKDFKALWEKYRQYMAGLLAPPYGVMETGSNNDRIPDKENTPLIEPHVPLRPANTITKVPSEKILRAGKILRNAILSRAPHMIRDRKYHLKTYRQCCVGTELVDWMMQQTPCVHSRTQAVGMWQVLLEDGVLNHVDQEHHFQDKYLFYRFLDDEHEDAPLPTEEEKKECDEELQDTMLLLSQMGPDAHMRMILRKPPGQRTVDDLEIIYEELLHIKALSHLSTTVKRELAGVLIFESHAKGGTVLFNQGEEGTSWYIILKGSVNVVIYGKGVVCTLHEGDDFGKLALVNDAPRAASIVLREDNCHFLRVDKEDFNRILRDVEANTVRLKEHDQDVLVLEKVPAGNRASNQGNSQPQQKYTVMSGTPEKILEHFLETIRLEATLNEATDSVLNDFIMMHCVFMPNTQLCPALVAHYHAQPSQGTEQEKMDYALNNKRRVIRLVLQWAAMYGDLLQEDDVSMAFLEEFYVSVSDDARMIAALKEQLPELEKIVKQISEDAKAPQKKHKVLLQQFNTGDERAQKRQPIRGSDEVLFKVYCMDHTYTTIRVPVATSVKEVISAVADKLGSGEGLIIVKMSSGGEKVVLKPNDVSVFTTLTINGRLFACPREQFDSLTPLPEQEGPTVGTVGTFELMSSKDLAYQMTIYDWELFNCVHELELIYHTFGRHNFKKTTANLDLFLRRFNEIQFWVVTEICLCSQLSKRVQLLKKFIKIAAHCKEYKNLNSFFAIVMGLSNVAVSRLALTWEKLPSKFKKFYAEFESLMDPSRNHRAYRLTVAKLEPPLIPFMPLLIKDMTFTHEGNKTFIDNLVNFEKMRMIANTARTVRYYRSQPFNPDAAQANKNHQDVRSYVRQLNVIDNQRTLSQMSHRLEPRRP
Sequence of Papain (Carica papaya) (P00784 whole entry, looked up): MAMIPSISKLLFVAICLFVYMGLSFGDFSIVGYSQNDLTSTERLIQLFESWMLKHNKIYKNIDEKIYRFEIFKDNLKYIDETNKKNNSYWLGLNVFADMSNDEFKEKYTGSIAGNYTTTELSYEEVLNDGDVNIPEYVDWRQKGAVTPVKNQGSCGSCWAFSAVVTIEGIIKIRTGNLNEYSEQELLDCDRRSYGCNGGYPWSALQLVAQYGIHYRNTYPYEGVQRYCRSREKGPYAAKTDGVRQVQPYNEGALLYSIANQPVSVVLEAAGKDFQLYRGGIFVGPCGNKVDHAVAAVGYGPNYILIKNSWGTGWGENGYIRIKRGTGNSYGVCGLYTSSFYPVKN
Sequence of Calcium and integrin-binding protein 1 (Homo sapiens) (Q99828 whole entry, looked up): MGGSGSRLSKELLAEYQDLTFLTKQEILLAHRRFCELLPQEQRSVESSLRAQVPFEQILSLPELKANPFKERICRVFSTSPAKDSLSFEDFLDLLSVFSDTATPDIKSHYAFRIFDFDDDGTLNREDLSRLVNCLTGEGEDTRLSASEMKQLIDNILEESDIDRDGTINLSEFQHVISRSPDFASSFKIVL
Sequence of N-terminal Xaa-Pro-Lys N-methyltransferase 1 (Homo sapiens) (Q9BV86 whole entry, looked up): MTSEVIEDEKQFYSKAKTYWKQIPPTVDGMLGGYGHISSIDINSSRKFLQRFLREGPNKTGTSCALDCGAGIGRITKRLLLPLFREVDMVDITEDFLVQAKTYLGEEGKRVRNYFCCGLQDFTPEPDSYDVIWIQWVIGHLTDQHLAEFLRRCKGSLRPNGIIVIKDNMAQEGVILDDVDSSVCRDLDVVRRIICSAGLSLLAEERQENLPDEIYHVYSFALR
Sequence of Cytochrome P450 3A4 (Homo sapiens) (P08684 whole entry, looked up): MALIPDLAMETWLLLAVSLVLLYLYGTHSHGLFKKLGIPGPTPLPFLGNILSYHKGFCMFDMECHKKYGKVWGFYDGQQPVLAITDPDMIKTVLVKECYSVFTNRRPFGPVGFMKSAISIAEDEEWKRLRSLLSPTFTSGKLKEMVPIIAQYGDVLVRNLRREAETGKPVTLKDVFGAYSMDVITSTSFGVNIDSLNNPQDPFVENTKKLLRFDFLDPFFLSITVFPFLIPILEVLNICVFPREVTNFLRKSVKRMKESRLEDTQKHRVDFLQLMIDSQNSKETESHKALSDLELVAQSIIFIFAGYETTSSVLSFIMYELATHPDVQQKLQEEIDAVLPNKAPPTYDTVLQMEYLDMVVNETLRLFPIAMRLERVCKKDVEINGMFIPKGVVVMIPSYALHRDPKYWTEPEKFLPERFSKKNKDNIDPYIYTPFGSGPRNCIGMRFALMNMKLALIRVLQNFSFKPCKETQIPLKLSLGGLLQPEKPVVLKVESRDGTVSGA

## O=C(CS)Nc1ccccc1
[1]
  Potency: inactive
[2]
  Potency: 4.9 µM (active)
[3]
  Potency: inactive

## CC(C)Cc1ccc([C@H](C)C(=O)O)cc1
[1]
  Potency: inactive
Papain (Carica papaya)
  Potency: inactive

## COC(=O)[C@H]1[C@H]2C[C@@H]3c4[nH]c5cc(OC)ccc5c4CCN3C[C@H]2C[C@@H](OC(=O)/C=C/c2cc(OC)c(OC)c(OC)c2)[C@@H]1OC
[4]
  Potency: inactive
[5]
  Potency: inactive

## C[C@H](O)[C@H](O)[C@H]1CNc2nc(N)[nH]c(=O)c2N1
[6]
  Potency: inactive
[3]
  Potency: inactive
[7]
  Potency: inactive

## Oc1c(Br)cc(Br)c2cccnc12
[1]
  Potency: inactive
[8]
  Potency: 5.62 µM (active)
[9]
  Potency: inactive
[10]
  outcome: inactive
[2]
  Potency: inactive
[3]
  Potency: 3.76 µM (active)
[7]
  Potency: 3.35 µM (active)

## COc1cccc2c1C(=O)c1c(O)c3c(c(O)c1C2=O)C[C@@](O)(C(=O)CO)C[C@@H]3O[C@H]1C[C@H](N)[C@H](O[C@@H]2CCCCO2)[C@H](C)O1
[8]
  Potency: 10 µM (active)
[9]
  Potency: inactive
[2]
  Potency: 12.3 µM (active)
[3]
  Potency: 0.0067 µM (active)

## O=C1CN(/N=C/c2ccc(-c3ccc([N+](=O)[O-])cc3)o2)C(=O)N1
[11]
  Potency: inactive
[12]
  Potency: 11.2 µM (active)
[13]
  max response: 25.5%

## C[S+](CC[C@H](N)C(=O)O)C[C@H]1O[C@@H](n2cnc3c(N)ncnc32)[C@H](O)[C@@H]1O (some centres not stated)
[9]
  Potency: inactive

## COc1cc(CNC(=O)CCCC/C=C/C(C)C)ccc1O
[3]
  Potency: 7.28 µM (active) and 4.68 µM (active)
[7]
  Potency: 7.28 µM (active) and 4.17 µM (active)

## O=C1CC[C@@H](C(=O)N2CSC[C@H]2C(=O)O)N1 ([pGlu]-[Thz]-OH)
[3]
  Potency: inactive

## Cc1ccc(O)c(-n2nc3ccccc3n2)c1
[8]
  Potency: inactive
[2]
  Potency: 4.36 µM (active)
[3]
  Potency: inactive

## O=C(O)[C@H](CC(=O)N1C[C@H]2CCCC[C@H]2C1)Cc1ccccc1
[9]
  Potency: inactive
[2]
  Potency: inactive
[3]
  Potency: inactive
[7]
  Potency: inactive

## O=C1O/C(=C/Br)CCC1c1cccc2ccccc12 (configuration not stated)
[5]
  Potency: inactive
[14]
  Potency: inactive

## COC(=O)c1nc(Cl)c(Cl)nc1N
[9]
  Potency: inactive
[2]
  Potency: inactive
[3]
  Potency: 0.0596 µM (active)

## CCCCCCCCCCCCCCCC(=O)OC(C)C
[1]
  Potency: inactive
[8]
  Potency: inactive
[2]
  Potency: inactive
[3]
  Potency: inactive
[7]
  Potency: inactive

## COc1cc(/C=C/C(=O)CC(=O)/C=C/c2ccc(O)c(OC)c2)ccc1O
[12]
  Potency: inactive
[3]
  Potency: 11.8 µM (active)
[7]
  Potency: 8.33 µM (active)

## CCC(CO)Nc1nc(NCc2ccccc2)c2ncn(C(C)C)c2n1 (configuration not stated)
Papain (Carica papaya)
  Potency: inactive

## CN(C)c1ccc(C(=C2C=CC(=[N+](C)C)C=C2)c2ccccc2)cc1
[9]
  Potency: 8.71 µM (active)
[3]
  Potency: 0.0944 µM (active)
[7]
  Potency: 0.188 µM (active)

## O=C1NC(=O)c2c1c(-c1ccccc1)cc1[nH]c3ccc(O)cc3c21
[1]
  Potency: inactive
Papain (Carica papaya)
  Potency: inactive

## CN1CCN(c2cc3c(nn2)Oc2ccccc2N3C)CC1
[1]
  Potency: inactive
[8]
  Potency: inactive
[9]
  Potency: inactive
[2]
  Potency: inactive

## CN1[C@@H]2CC[C@H]1CC(OC(c1ccccc1)c1ccccc1)C2 (some centres not stated)
[3]
  Potency: inactive

## Cn1c(=O)c2[nH]c(-c3ccccc3)nc2n(C)c1=O
[1]
  Potency: inactive
Papain (Carica papaya)
  Potency: inactive

## Nc1ccn([C@@H]2O[C@H](CO)[C@@H](O)[C@@H]2O)c(=O)n1
Papain (Carica papaya)
  Potency: inactive

## CC(C)OC(=O)c1cc(C(=O)OC(C)C)cc([N+](=O)[O-])c1
[11]
  Potency: inactive
[8]
  Potency: inactive
[9]
  Potency: 3.73 µM (active)
[2]
  Potency: 0.748 µM (active)
[3]
  Potency: inactive

## O=[N+]([O-])c1ccc2c(c1)S(=O)(=O)C=C2
[1]
  Potency: inactive

## CCCC(=O)OC[C@@H](OC(=O)CCC)[C@@H](OC(=O)CCC)[C@H](Cn1c2nc(=O)[nH]c(=O)c-2nc2cc(C)c(C)cc21)OC(=O)CCC
[9]
  Potency: 7.76 µM (active)

## CC[C@H]1OC(=O)[C@H](C)[C@@H](O[C@H]2C[C@@](C)(OC)[C@@H](O)[C@H](C)O2)[C@H](C)[C@@H](O[C@@H]2O[C@H](C)C[C@H](N(C)C)[C@H]2O)[C@](C)(O)C[C@@H](C)C(=O)[C@H](C)[C@@H](O)[C@]1(C)O
[3]
  Potency: inactive
[7]
  Potency: inactive

## C=CCN1C(=O)C(CC(C)C)NC1=S (configuration not stated)
[2]
  Potency: 23.9 µM (active)

## C=CCc1cccc(/C=N/NC(=O)CN2CCN(Cc3ccccc3)CC2)c1O
[1]
  Potency: inactive
[3]
  Potency: 7.42 µM (active)
[7]
  Potency: 7.42 µM (active)

## CC(=O)[C@]1(O)Cc2c(O)c3c(c(O)c2[C@@H](O[C@H]2C[C@H](N)[C@H](O)[C@H](C)O2)C1)C(=O)c1c(O)cccc1C3=O
[4]
  Potency: inactive
[5]
  Potency: 70.6 µM (active)
[14]
  Potency: 79.3 µM (active)

## C=CCCCCCCCCC(=O)O
[8]
  Potency: inactive
[9]
  Potency: inactive
[2]
  Potency: inactive
[3]
  Potency: inactive

## Clc1ccccc1-c1nc(-c2ccncc2)no1
[1]
  Potency: inactive
[8]
  Potency: inactive
[9]
  Potency: 3.47 µM (active)
[2]
  Potency: 5.49 µM (active)
[15]
  Potency: 25.1 µM (active)

## COC(=O)C1=C(C)NC(C)=C(C(=O)OCC(C)=O)C1c1ccccc1[N+](=O)[O-] (configuration not stated)
[1]
  Potency: inactive
[8]
  Potency: inactive
[2]
  Potency: 8.71 µM (active)
[3]
  Potency: 11.9 µM (active)

## COc1ccc(Br)cc1S(=O)(=O)NC(=O)/C=C/c1ccccc1Cc1ccc2ccccc2c1
Papain (Carica papaya)
  Potency: inactive

## CC1(C)[C@@H](O)CC[C@]2(C)[C@H]3C(=O)C=C4[C@@H]5C[C@@](C)(C(=O)O)CC[C@]5(C)CC[C@@]4(C)[C@]3(C)CC[C@@H]12
[6]
  Potency: inactive
[3]
  Potency: inactive
[7]
  Potency: inactive
[4]
  Potency: inactive
[5]
  Potency: inactive
[14]
  Potency: inactive

## C#C[C@]1(O)CC[C@H]2[C@@H]3CCc4cc(O)ccc4[C@H]3CC[C@@]21C
[9]
  Potency: inactive
[3]
  Potency: 11.8 µM (active)

## O=C(O)CCCC[C@@H]1CCSS1
[1]
  Potency: inactive
Papain (Carica papaya)
  Potency: inactive
